In the library only some 8% were active in any assay of this set; here they are far more common.
HCMV inh: qHTS Assay for inhibitors of the human cytomegalovirus (HCMV) | HFF cells, HCMV-luciferase reporter, 72 h; stronger effect = lower value | activity change, negative = inhibition, % at 57.5 µM | 410,000 tested, 4.5% active | AID 1259415, 2018; in the data active = activity change below about -60%; inconclusive = no clear call, values can overlap the other calls; inactive = above about -39%; note: % is set by controls: 0 for no effect and ±100 for the full control effect
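Inhibition of viral replication was scored as loss of reporter luminescence in HFFs infected with HCMV-luciferase (MOI 1 PFU/cell) for 72 h; compounds tested at 2 doses, normalized to buffer and Salinomycin controls.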
SARS PLpro yeast: qHTS of Yeast-based Assay for SARS-CoV PLP; S. cerevisiae expressing SARS-CoV PLpro, growth rescue; 330,000 tested, 0.19% active; Potency, µM (highest dose often 32.9 µM), without a hit: top-dose activity, positive = growth rescue, usual class: activators; calls by dose curve; note: potency is the fitted concentration of half-maximal effect; 0% is about no effect; nearly all actives have a fitted effect of over 55% in size
FMDV antiviral: High Throughput Screening for Foot and Mouth Disease Virus Antivirals; 410,000 tested, 1.2% active; Potency, µM (series often up to 57.9 µM), inactives show at the highest dose activity change, negative = inhibition, actives largely listed as inhibitors; FMDV antiviral cell-based qHTS; calls by dose curve; tested in HEK293T cells; note: read-out not given here; potency is the fitted concentration of half-maximal effect; % is set by controls: 0 for no effect and ±100 for the full control effect; nearly all actives have a fitted effect of over 45% in size
HCV inhibitor: qHTS Assay for Inhibitors of Hepatitis C Virus (HCV) | Huh7.5.1 HCVcc-Cre infection, luciferase reporter, 44 h | Potency, µM (titrated, usually from 41.8 µM), inactives show top-dose activity change, negative = inhibition, most hits filed as inhibitors | 340,000 tested, 3.4% active; active = well fitted inhibition curve with a large enough effect; inconclusive = small, poorly fitted or top-dose-only effect, or another doubt; inactive = no such curve, though single readings can be large or run the other way; note: potency is the fitted concentration of half-maximal effect; % is set by controls: 0 for no effect and ±100 for the full control effect
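A cell-based infection assay in which seeded cells (1,000 per well) receive test compound after 4 h, are inoculated with HCVcc-Cre at approximately 0.5 moi, and are incubated 44 h before luminescence detection.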
Lassa entry inh: qHTS for Inhibitors of binding or entry into cells for Lassa Virus; Lassa virus pseudotype entry inhibition, cell reporter; Potency, µM (doses to about 37.9 µM), without a hit: top-dose activity change, negative = inhibition, hits mostly inhibitors; 300,000 tested, 1.2% active; AID 540256, 2011; calls by dose curve; tested in HEK293 cells; note: potency is the fitted concentration of half-maximal effect; % is set by controls: 0 for no effect and ±100 for the full control effect; nearly all actives have a fitted effect of over 50% in size
Marburg entry inh: qHTS for inhibitors of binding or entry into cells for Marburg Virus; Marburg virus pseudotyped entry inhibition, cell reporter; Potency, µM (top dose mostly 37.8 µM), inactives show top-dose activity change, negative = inhibition, actives largely listed as inhibitors; 300,000 tested, 1.8% active; AID 540276, 2011; calls by dose curve; tested in HEK293 cells; note: potency is the fitted concentration of half-maximal effect; % is set by controls: 0 for no effect and ±100 for the full control effect
Starred values were filed as active, the others as inactive; u = inconclusive; x = no result given; ! = not active in a repeat; [ ] = another dose, or the depositor's remark.

SMILES	HCMV inh	SARS PLpro yeast	FMDV antiviral	HCV inhibitor	Lassa entry inh	Marburg entry inh
O=C(Nc1ccc(S(=O)(=O)N2CCCCC2)cc1)c1ccncc1	-32	-7%	-18%	-10%	-1%	-25%
CC1Cc2ccccc2N1C(=O)c1ccc(N2CCCC2)c([N+](=O)[O-])c1 (stereo not given)	-39	-19%	u	13µM*	u	u
Cc1ccc(C(=O)N/N=C/c2ccc(-c3cccc(C(F)(F)F)c3)o2)cn1	u	-3%	32µM*	u	u	u
CC(=Nc1ccc(C)cc1)c1sc2ccccc2c1O	11	-25%	x	13µM*	u	u
Cc1nn(-c2ccccc2)c2c1N(CCCC(=O)NC(C)c1ccccc1)C(=O)CS2 (stereo not given)	-11	x	0%	x	-25%[46.1 µM]	x
Cc1cccc(C(=O)N2CCn3c(nnc3C(=O)NC(C)C)C2)c1C	-13	x	x	x	x	x
Cc1cc(O)cc(O)c1C(=O)OC1(C)C(=O)C=C2C=C(C=CC(=O)O)OC=C2C1=O (stereo not given)	x	x	x	x	u	-31%[14.2 µM]
O=C(NCC(=O)N1CCN(Cc2ccccc2)CC1)c1cc(Cl)cc([N+](=O)[O-])c1	-86*	-4%	u	u	x	x
COc1ccccc1CNC(=O)c1cn(C)c2ccc(S(=O)(=O)N(C)C3CCCCC3)cc2c1=O	-5	x	2%	x	-6%[46.1 µM]	16%[46.1 µM]
CC(=O)Oc1ccc(-c2ccc(C(=O)Nc3cccc(S(=O)(=O)N4CCOCC4)c3)cc2)cc1	-98*	3%	u	u	u	u
O=C(Nc1cccc(Cl)c1)Nc1ccccc1OCc1cc(=O)n2ccccc2n1	-14	x	18%	x	26%[46.1 µM]	x
c1ccc2c(C3=NNC(=NC4CC4)SC3)c[nH]c2c1	-3	-10%	-61%	11%	11µM*	u
Cc1cccc(C)c1NC(=O)Cn1nnc(C(=O)Nc2ccc(F)cc2F)c1N	-65*	1%	-9%	-11%	x	x
CCOc1ccccc1C(=O)Nc1c(C(=O)Nc2ccc(F)cc2)oc2ccccc12	-62*	x	-19%	x	u	u
COc1ccc(CCC(=O)NCc2ccc3c(c2)CCN3C(=O)c2cccc(C)c2)cc1	-72*	x	u	x	-8%[46.1 µM]	x
COc1ccc(/C(C)=N/NC(=S)NCc2ccco2)cc1	-6	-26%	-11%	-6%	2.1µM*	-11%
CN1OC[C@@H]2CN[C@H](c3ccc(-c4cc5ccccc5o4)cc3)C[C@@H]21	x	x	0.35µM*	x	x	x
Cc1ccc2c(c1)-c1onc(C(=O)N3CCN(c4cc(C)ccc4C)CC3)c1CO2	8	x	-22%	x	-1%[46.1 µM]	x
CCOC(=O)c1ccc(NC(=O)CSC2=NN3CCCC(=O)N=C3S2)cc1	-14	3%	-17%	u	x	x
COc1cccc(N2CCN(C(=O)C3Cc4ccccc4N3C(C)=O)CC2)c1 (stereo not given)	19	x	-5%	x	-23%[46.1 µM]	x
CC(C)c1ccc(C(=O)NCCCN2CCOCC2)cc1	-15	3%	32%	1%	x	x
COc1cc(Nc2nc3c(S(=O)(=O)c4ccc(C)c(C)c4)nnn3c3ccsc23)cc(OC)c1	-31	x	-4%	x	-5%[46.1 µM]	x
CCNC1CCC(Nc2ccnc3cc(Cl)ccc23)CC1 (stereo not given)	5	x	-22%	13µM*	u	u
Cc1cccc(NC(=O)c2c(Br)sc3c2CCCC3)c1	0	x	-6%	x	22%[46.1 µM]	x
O=C(CSCc1nc2ccccc2[nH]1)N1CCN(c2ccc(F)cc2)CC1	-33	-3%	35µM*	13µM*	2%	u
SMILES	HCMV inh	SARS PLpro yeast	FMDV antiviral	HCV inhibitor	Lassa entry inh	Marburg entry inh
NS(=O)(=O)c1ccc(CCNc2nc3c(-c4cccc(F)c4)nnn3c3ccc(Cl)cc23)cc1	-102*	x	9%	x	u	u
COC(=O)C1CCN(CC(=O)NC(=O)NC2CCCCC2)CC1	-98*	0%	-2%	15%	2%[46.1 µM]	u
Cn1ncc(SCc2ccccc2)c(Cl)c1=O	-80*	1%	u	-69%	u	u
CCn1nc(C(=O)NNC(=O)c2ccccc2OCc2c(C)noc2C)c2ccccc2c1=O	-83*	1%	-28%	u	x	x
Cc1ccc2onc(CC(=O)N3CCN(c4cc(Cl)ccc4C)CC3)c2c1	-8	x	-20%	x	6%[46.1 µM]	x
CCOC(=O)c1ccc(NC(=O)c2cccc(S(=O)(=O)N3CCN(C(C)=O)CC3)c2)cc1	-40	0%	1%	10µM*	-13%[46.1 µM]	-14%[46.1 µM]
Cc1cc(C)c2nc(C(F)(F)F)c(C#N)c(N)c2c1	u	2%	-8%	-26%	13%	u
CCOC(=O)N(NC(=O)C(O)(c1ccccc1)c1ccccc1)c1ccccc1	4	1%	0%	27%	-13%	18%
O=C(NCC1CC1)c1nnc2n1CCN(C(=O)c1cccc3c1OCCO3)C2	11	x	x	x	x	x
CCc1ccc(C(=O)c2cn(CC(=O)Nc3cc(OC)ccc3OC)c3ccc(Cl)cc3c2=O)cc1	-18	x	-20%	x	18%[46.1 µM]	-21%[46.1 µM]
COc1ccc(NC(=O)CSc2nc3c(oc4ccccc43)c(=O)n2-c2ccccc2)cc1OC	-22	x	-3%	x	x	-6%[46.1 µM]
COCC(=O)Nc1cc(C(=O)N2CCC(c3ccccc3)CC2)cc2nc(-c3ccccc3)n(C)c12	x	x	22%	x	x	x
Cc1ccc(Nc2nnc(-c3ccc(C)c(S(=O)(=O)N4CCOCC4)c3)c3ccccc23)cc1	5	x	-7%	x	-4%[46.1 µM]	x
Cc1cc(C)c(-c2csc(NC(=O)c3n[nH]c(=O)c4ccccc34)n2)c(C)c1	-73*	-7%	u	u	u	u
CCN(CC)CCN(C)C(c1cc2ccccc2o1)c1nnnn1C(C)(C)C (stereo not given)	-13	x	-2%	x	x	x
Cc1cc(=O)c2cc(C(=O)Nc3ccc(C)c(C)c3)ccc2[nH]1	-7	x	16%	x	19%[46.1 µM]	u
CC(=O)c1ccc(NC(=O)C2CCCN(C(=O)c3ccc(Cl)cc3)C2)cc1 (stereo not given)	-22	0%	-10%	-4%	2%	u
CCN(Cc1ccc(OC)c(COC)c1)CC1CCCN(CCc2cccc(OC)c2)C1 (stereo not given)	-75*	-6%	-30%	7.9µM*	x	x
CCOc1ccc(C2c3[nH]c4ccccc4c3CCN2C(=O)CCc2ccccc2)cc1 (stereo not given)	-84*	x	2%	x	u	x
